# Source: PubChem BioAssay (NCATS)
# Inconclusive results are not listed. A call without a number means that no potency is given here. Active and inactive are the calls of the source. The call rests on the fitted dose curve; in most records, active means well fitted curve in the direction sought with a large enough effect in the repeat runs; inconclusive means weak or mixed curves; inactive means no such curve, though single readings can be large; an effect the other way counts as inactive or inconclusive.
# Target: Cytochrome P450 2D6 (Homo sapiens) (UniProt P10635)
# Experiment: Cytochrome P450 family 2 subfamily D member 6 (CYP2D6) small molecule antagonists: luciferase biochemical (cell-free) qHTS assay (AID 1645840)
# Details: P450-Glo CYP2D6 enzyme, luciferin luminescence, 1 h; series mostly up to 57.4 µM
# Procedure, shortened: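 P450-Glo CYP2D6 system: proluciferin substrate converted by enzyme to luciferin, read by luminescence proportional to activity. Enzyme-substrate mix with compound 10 min at room temperature, then NADPH regeneration 1 h before detection reagent.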
# Further: nearly all actives have a fitted effect of over 55% in size.
# Potency means the concentration at half of the fitted maximal effect.
# Chain of Cytochrome P450 2D6 (Homo sapiens) (P10635 whole entry, looked up): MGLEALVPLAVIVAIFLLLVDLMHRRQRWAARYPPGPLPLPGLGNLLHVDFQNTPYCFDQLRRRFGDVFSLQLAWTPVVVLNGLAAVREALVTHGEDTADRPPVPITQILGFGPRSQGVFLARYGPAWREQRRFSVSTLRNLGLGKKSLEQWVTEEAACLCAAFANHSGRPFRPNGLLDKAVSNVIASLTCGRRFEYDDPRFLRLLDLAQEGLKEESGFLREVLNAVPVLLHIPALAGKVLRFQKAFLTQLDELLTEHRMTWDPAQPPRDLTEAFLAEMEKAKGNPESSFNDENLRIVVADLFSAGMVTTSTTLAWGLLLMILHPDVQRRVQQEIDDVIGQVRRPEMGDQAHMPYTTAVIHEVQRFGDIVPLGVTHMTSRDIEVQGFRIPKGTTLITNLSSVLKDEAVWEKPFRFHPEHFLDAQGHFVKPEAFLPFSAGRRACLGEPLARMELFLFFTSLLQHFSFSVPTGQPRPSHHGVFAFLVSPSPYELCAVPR
row,SMILES,Potency
1,CC(=O)c1cc2ccccc2s1,inactive
2,COc1cc(/C=C/C(N)=O)cc(OC)c1OC,inactive
3,Cc1cccc(OCC(O)CNC(C)(C)C)c1C (configuration not stated),11 µM (active)
4,CCCCCCn1c(=O)c2c(ncn2C)n(C)c1=O,inactive
5,COc1cc2nc(Cl)nc(N)c2cc1OC,inactive
6,CC[N+]1(CC)CCC(=C(c2ccccc2)c2ccccc2)C1C (configuration not stated),1.74 µM (active)
7,Cc1cccc(C)c1NC(=O)c1cc(S(N)(=O)=O)c(Cl)cc1O,inactive
8,COc1ccc2nc(SCc3ncc(C)c(OC)c3C)[nH]c2c1,12.3 µM (active)
9,O=C1Nc2cc(Cl)ccc2Oc2ccccc21,inactive
10,COc1cc(C(=O)NC2CCCNC2)cc(OC)c1OC (configuration not stated),inactive
11,O=C1[C@@H]2[C@H]3CC[C@H](C3)[C@@H]2C(=O)N1CCCCN1CCN(c2ncccn2)CC1,15.5 µM (active)
12,Cc1cc(C(C)(C)C)c(O)c(C(C)(C)C)c1,inactive
13,O=C(O)CNC(=O)CNC(=O)CNC(=O)CSC(=O)c1ccccc1,inactive
14,O=C(O)Cc1ccc(OCCNC[C@H](O)c2ccccc2)cc1,inactive
15,Nc1ccc2c(c1)CN1C(=O)c3ccccc3C1=N2,1.69 µM (active)
16,O=C(O)CCCC[P+](c1ccccc1)(c1ccccc1)c1ccccc1,inactive
17,CCOc1ccc(NS(=O)(=O)c2ccc(N)cc2)nn1,inactive
18,CCN1CCCC1CN (configuration not stated),inactive
19,Cc1ccc(Cl)c(OCC(O)CNC(C)(C)C)c1 (configuration not stated),1.74 µM (active)
20,CC1(C)O[C@@H]2C[C@H]3[C@@H]4C[C@H](F)C5=CC(=O)C=C[C@]5(C)[C@@]4(F)[C@@H](O)C[C@]3(C)[C@]2(C(=O)CO)O1,inactive

# Target: Cytochrome P450 2C9 (Homo sapiens) (UniProt P11712)
# Experiment: Cytochrome P450 family 2 subfamily C member 9 (CYP2C9) small molecule antagonists: luciferase biochemical (cell-free) qHTS assay (AID 1645842)
# Details: P450-Glo CYP2C9 enzyme assay, luciferin luminescence; series mostly up to 57.4 µM
# Procedure, shortened: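 P450-Glo CYP2C9 system: proluciferin substrate with enzyme in mix containing 0.4% BSA, 10 min at room temperature, then NADPH regeneration solution added and incubated 1 h at 37C. Detection reagent stopped reaction; luminescence read after 20 min as RLU.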
# Chain of Cytochrome P450 2C9 (Homo sapiens) (P11712 whole entry, looked up): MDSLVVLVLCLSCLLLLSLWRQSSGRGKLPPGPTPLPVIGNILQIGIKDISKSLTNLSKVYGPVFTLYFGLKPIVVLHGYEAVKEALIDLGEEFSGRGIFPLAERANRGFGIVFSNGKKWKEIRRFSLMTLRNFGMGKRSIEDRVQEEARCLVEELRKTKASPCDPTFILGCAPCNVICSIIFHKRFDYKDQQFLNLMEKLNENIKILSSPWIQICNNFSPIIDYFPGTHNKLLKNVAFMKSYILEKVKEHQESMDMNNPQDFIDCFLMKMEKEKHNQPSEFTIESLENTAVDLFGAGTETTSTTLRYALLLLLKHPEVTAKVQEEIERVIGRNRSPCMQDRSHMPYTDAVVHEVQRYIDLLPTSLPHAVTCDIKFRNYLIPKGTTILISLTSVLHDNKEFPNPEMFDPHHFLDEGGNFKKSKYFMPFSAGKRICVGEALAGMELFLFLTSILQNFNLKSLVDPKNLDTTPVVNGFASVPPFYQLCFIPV
row,SMILES,Potency
1,OC1(c2ccc(Cl)c(C(F)(F)F)c2)CCN(CCCC(c2ccc(F)cc2)c2ccc(F)cc2)CC1,15.5 µM (active)
2,CCCC(=O)O[C@]1(C(=O)CC)CC[C@H]2[C@@H]3CCC4=CC(=O)CC[C@]4(C)[C@H]3[C@@H](O)C[C@@]21C,17.4 µM (active)
3,CC(=O)OCC(=O)[C@@]1(O)[C@H](OC(C)=O)C[C@H]2[C@@H]3CCC4=CC(=O)C=C[C@]4(C)[C@@]3(F)[C@@H](O)C[C@@]21C,inactive
4,NS(=O)(=O)c1cc(C(=O)NN2C[C@H]3[C@H]4CCC(C4)[C@H]3C2)ccc1Cl,inactive
5,CO/N=C(/C(=O)N[C@@H]1C(=O)N2C(C(=O)O)=C(Cn3nnc(C)n3)CS[C@H]12)c1csc(N)n1,inactive
6,O=C1NC(c2ccccc2)(c2ccccc2)C(=O)N1COP(=O)(O)O,inactive
7,Cn1c(=O)c2c(ncn2CC(=O)O)n(C)c1=O,inactive
8,NS(=O)(=O)c1cc2c(cc1Cl)CN(C1CCCCC1)C2=O,inactive
9,CC(=O)Nc1ccc(S(=O)(=O)Nc2cc(C)on2)cc1,inactive
10,O=C(Oc1ccccc1)c1ccccc1O,inactive
11,Cc1ncc(CO)c(CO)c1O,inactive
12,Cc1sccc1Br,inactive
13,COc1ccc2c(c1)CCCC2=O,inactive
14,O=C(CCCCC(=O)Nc1c(I)cc(I)c(C(=O)O)c1I)Nc1c(I)cc(I)c(C(=O)O)c1I,inactive
15,C[N+](C)(CCOc1ccccc1)Cc1cccs1,inactive
16,O=C(CO)[C@@H](O)[C@H](O)[C@@H](O)CO,inactive
17,OC1(c2ccccc2)CCNCC1,inactive
18,CC(=O)c1cc2ccccc2s1,inactive
19,COc1cc(/C=C/C(N)=O)cc(OC)c1OC,inactive

row,SMILES,Potency
1,Cc1cccc(OCC(O)CNC(C)(C)C)c1C (configuration not stated),inactive
2,CCCCCCn1c(=O)c2c(ncn2C)n(C)c1=O,inactive
3,COc1cc2nc(Cl)nc(N)c2cc1OC,inactive
4,CC[N+]1(CC)CCC(=C(c2ccccc2)c2ccccc2)C1C (configuration not stated),inactive
5,Cc1cccc(C)c1NC(=O)c1cc(S(N)(=O)=O)c(Cl)cc1O,inactive
6,COc1ccc2nc(SCc3ncc(C)c(OC)c3C)[nH]c2c1,inactive
7,O=C1Nc2cc(Cl)ccc2Oc2ccccc21,inactive
8,COc1cc(C(=O)NC2CCCNC2)cc(OC)c1OC (configuration not stated),inactive
9,O=C1[C@@H]2[C@H]3CC[C@H](C3)[C@@H]2C(=O)N1CCCCN1CCN(c2ncccn2)CC1,inactive
10,Cc1cc(C(C)(C)C)c(O)c(C(C)(C)C)c1,inactive
11,O=C(O)CNC(=O)CNC(=O)CNC(=O)CSC(=O)c1ccccc1,inactive
12,O=C(O)Cc1ccc(OCCNC[C@H](O)c2ccccc2)cc1,inactive
13,Nc1ccc2c(c1)CN1C(=O)c3ccccc3C1=N2,4.25 µM (active)
14,O=C(O)CCCC[P+](c1ccccc1)(c1ccccc1)c1ccccc1,inactive
15,CCOc1ccc(NS(=O)(=O)c2ccc(N)cc2)nn1,inactive
16,CCN1CCCC1CN (configuration not stated),inactive
17,Cc1ccc(Cl)c(OCC(O)CNC(C)(C)C)c1 (configuration not stated),inactive
18,CC1(C)O[C@@H]2C[C@H]3[C@@H]4C[C@H](F)C5=CC(=O)C=C[C@]5(C)[C@@]4(F)[C@@H](O)C[C@]3(C)[C@]2(C(=O)CO)O1,inactive
